Data taken from PubChem BioAssay AID588456 (National Center for Advancing Translational Sciences (NCATS), 2011).
Out of some 390,000 compounds screened, about 55 (0.01%) were called active. Calls come from the whole dose curve; as a rule, active = well fitted inhibition curve with a large enough effect; inconclusive = small, poorly fitted or top-dose-only effect; inactive = no such curve, though single readings can be large or run the other way. Not all results are given here.

Biological target: Thioredoxin reductase 1, cytoplasmic (Rattus norvegicus) (UniProt O89049)
Sequence (O89049 whole entry, looked up): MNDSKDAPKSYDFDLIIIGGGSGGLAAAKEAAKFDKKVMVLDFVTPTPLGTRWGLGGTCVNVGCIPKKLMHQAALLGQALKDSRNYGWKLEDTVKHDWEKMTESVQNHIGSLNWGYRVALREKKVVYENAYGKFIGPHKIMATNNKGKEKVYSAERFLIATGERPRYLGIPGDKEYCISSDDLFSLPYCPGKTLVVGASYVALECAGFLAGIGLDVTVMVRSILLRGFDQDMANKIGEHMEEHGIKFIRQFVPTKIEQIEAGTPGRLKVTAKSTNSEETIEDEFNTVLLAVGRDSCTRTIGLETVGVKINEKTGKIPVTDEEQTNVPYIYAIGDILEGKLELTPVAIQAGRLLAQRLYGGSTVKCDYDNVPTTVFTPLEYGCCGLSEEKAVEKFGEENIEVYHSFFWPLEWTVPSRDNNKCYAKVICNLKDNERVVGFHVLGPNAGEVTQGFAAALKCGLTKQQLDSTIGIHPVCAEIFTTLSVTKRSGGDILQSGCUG
Assay: qHTS Assay for Substrates of Mammalian Selenoprotein Thioredoxin Reductase 1 (TrxR1): qHTS; note: nearly all actives have a fitted effect of over 50% in size
Conditions: purified TrxR1 substrate turnover, NADPH consumption readout; series mostly up to 114 µM
Text: The selenoprotein thioredoxin reductase (TrxR; EC 1.8.1.9) is a FAD containing homodimeric pyridine nucleotide-disulfide oxidoreductase with many cellular roles. Together with NADPH and its prime substrate thioredoxin (Trx), the enzyme forms the core of the Trx system. The mammalian Trx system exerts a wide spectrum of functions including redox regulation, antioxidant defense, regulation of transcription factors as well as support of cell growth and replication. Many of these functions involve the reduction of Trx, which may subsequently reduce a number of different substrates including ribonucleotide reductase, peroxiredoxins or NFkB. Mammalian TrxR itself also has a broad substrate specificity, reducing both protein and non-protein substrates, including low molecular weight compounds such as dehydroascorbate, lipoic acid, ubiquinone, and juglone. In addition, several drugs in clinical use for anticancer treatment are indeed known to target TrxR1.
This BioAssay is a validation of an NADPH fluorescence-based, dual-purpose qHTS rTrxR1 assay designed to find potential inhibitors and substrates of rTrxR1. For this particular BioAssay, actives are potential substrate. See related BioAssay for inhibition data deposition.
NIH Molecular Libraries Probe Production Network [MLPCN]
NIH Chemical Genomics Center [NCGC]
Assay Provider: Elias Arner, Karolinska Institute
Assay protocol: 2 uL of reagents (buffer in column 4 as negative control and 90 nM rTrxR1 in columns 1-3 and 5-48) were dispensed into Greiner black solid-bottom 1,536-well assay plates, followed by 1 uL of NADPH (400 uM final concentration) to each well. The plates were centrifuged at 1000 rpm for 15 seconds and subsequently incubated for 5 min at room temperature (~22 deg C) to allow for rTrxR1 reduction. Compounds (23 nL) were then transferred via Kalypsys pin tool equipped with 1536-pin array (10 nL slotted pins, V&P Scientific, San Diego, CA). In addition, a duplicate 2-fold serial dilution of the control compounds auranofin, a known gold-based TrxR1 inhibitor, and juglone (5-hydroxy-1,4-naphthoquinone), a natural TrxR1 substrate, were pin-transferred to columns 2 and 3, respectively. After incubation for 15 min at room temperature (~22 deg C), 1 uL of selenite (400 uM final concentration) were dispensed to each well. The plate was immediately transferred to a ViewLux high-throughput CCD imager (PerkinElmer), wherein kinetic measurements of NADPH fluorescence (Ex 340 nm, Em 450 nm) were acquired (8 minute kinetic read, see Table 1). Read 1 was utilized to assess the capacity of a compound to serve as an rTrxR1 substrate, i.e. a decrease in NADPH fluorescence compared to the no-compound background is an indication of a substrate behavior for that particular compound. For inhibitory activity of a compound, delta values, computed as the difference in fluorescence intensity between the first and last reads of an 8-minute time kinetic window, were used. All reagents were diluted in an assay buffer consisting of 50 mM Tris-HCl, pH 7.5, 2 mM EDTA, and 0.01% Tween-20.
Throughout the screen, reagent bottle and all liquid lines were made light-tight to minimize reagent degradation. All screening operations were performed on a fully integrated robotic system (Kalypsys, San Diego, CA) containing one RX-130 and two RX-90 anthropomorphic robotic arms (Staubli, Duncan, SC). Library plates were screened starting from the lowest and proceeding to the highest concentration, and a 'double-pinning' step of the highest concentration was required to access higher concentrations of compounds. Vehicle-only plates, with DMSO being pin-transferred to the columns 5-48, were inserted uniformly at the beginning and the end of each library in order to monitor and record any shifts in the background, which can be affected by reagent dispensers or loss in enzyme activity over time. […]
% is set by controls: 0 for no effect and ±100 for the full control effect.

Activity change, negative = substrate turnover, inactive:
Cc1ccc(-c2nc(=N)sn2Cc2ccccc2)cc1
C[N+]1(CC(=O)c2cccs2)CCOCC1
COc1ccccc1OCCNCC(O)COc1cccc2[nH]c3ccccc3c12 (configuration not stated)
CN(C)c1ccc(/C=c2\[nH]c(=O)/c(=C/c3ccc(N(C)C)cc3)[nH]c2=O)cc1
Cc1ccc(-n2nc(C)c(C(=O)O)c2-n2cccc2)cc1
OC(CBr)CN1CCCCC1 (configuration not stated)
O=C(O)/C(=C/c1c(C(=O)O)[nH]c2cc(Cl)cc(Cl)c12)c1ccccc1
Cc1ccc(-c2nnc(Nc3ccc(OCC(N)=O)cc3)c3ccccc23)cc1S(=O)(=O)NCC1CCCO1 (configuration not stated)
CCc1cccc(NC(=O)c2cnc(N3CCOCC3)c3ccccc23)c1
CCC(=O)N1CCc2cc(Br)cc(S(=O)(=O)NCc3ccc(Cl)cc3)c21
Cc1cc2oc(C(=O)N(Cc3ccc(Cl)cc3)Cc3ccco3)c(C)c2cc1Cl
O=C(C[n+]1ccncc1)c1ccc2c(c1)CCCC2
CNCCCOc1cc2nc(N3CCCN(C)CC3)nc(NC3CCN(C)CC3)c2cc1OC
C=CCNC(=O)c1ccc2nc(-c3ccco3)c(-c3ccco3)nc2c1
Clc1cccc[n+]1CCCC[n+]1ccccc1Cl
Cc1ccc(NC(=O)c2ccc3[nH]c(C)cc(=O)c3c2)c(C)c1
O=C(COC(=O)c1ccccc1OCCOc1ccccc1)Nc1cccc(Br)c1
O=C1CC(c2ccc(F)cc2F)c2cc3c(cc2N1)OCO3 (configuration not stated)
NS(=O)(=O)c1ccc(NC(=O)CSc2nnc3c(n2)[nH]c2ccccc23)cc1
COc1cc2[nH]c(C)c(CCN3CCN(c4ccccc4)CC3)c2cc1OC
COc1ccc(CCNC(=O)CCCn2c(=O)c3ccccc3n(Cc3ccc(C)cc3)c2=O)cc1OC
Cc1ccc(-c2cc(N)n(Cc3cccc(Cl)c3)n2)cc1
Oc1ccc(Cn2cc[nH]c2=S)cc1
OCC(O)C(O)C(O)C(O)C=Nc1ccc(/C=C/c2ccnc3ccccc23)cc1 (configuration not stated) 5.9% [at 0.0914 µM]
CC(C)CNc1ncnc2c1nnn2C
CCN1CCN(c2ccc(/C=C/c3ccnc4ccccc34)cc2)CC1
CCC(C(=O)Nc1cccc(-c2nc3cccnc3s2)c1C)c1ccccc1 (configuration not stated)
COC(=O)c1scc(-c2ccccc2)c1S(=O)(=O)Nc1ccccc1
C(=Nc1ccc(/C=C/c2ccnc3ccccc23)cc1)Nc1ccc(/C=C/c2ccnc3ccccc23)cc1
COc1cc2nc(N3CCCN(C)CC3)nc(NC3CC3)c2cc1OC
Cc1ccc(Cl)cc1NC(=O)NC1COc2ccccc2C1 (configuration not stated)
O=C(NCc1ccccc1)c1cccc(NC(=O)N2CCSc3ncccc32)c1
CC1(C)CC(=O)c2cc(C(=O)NCc3ccccc3)c(=O)[nH]c2C1
CCCCCCCNc1ccc(/C=C/c2ccnc3ccccc23)cc1
O=C(CC1Oc2ccc(Cl)cc2NC1=O)NCc1ccccc1 (configuration not stated)
CSc1cccc(NC(=O)CN2C(=O)CCc3cc(S(=O)(=O)N4CCCCC4)ccc32)c1
Cc1ccc(NC2=C(c3ccc(C(F)(F)F)cc3)C(=O)c3ccccc32)cc1F
CNC(=O)c1ccc(-c2nc(CN3CCc4ccccc43)c(C)o2)cc1
O=C(c1ccco1)N(Cc1cccs1)c1ccc(O)cc1
S=c1[nH]c(=S)c2n[nH]nc2[nH]1 -1.94% [at 0.0914 µM]
CC(C)(C)c1ccc(C(=O)C[N+]2(C)CCCc3ccccc32)cc1 (configuration not stated)
O=C(O)C1=C/C(=C/C=[N+]2c3cc(O)c(O[C@H]4OC(CO)[C@@H](O)[C@@H](O)[C@@H]4O)cc3C[C@@H]2C(=O)[O-])C[C@H](C(=O)O)N1 (some centres not stated)
CC1CC(C)CN(c2oc(-c3ccc(OCc4ccc(Cl)cc4)cc3)nc2C#N)C1 (configuration not stated) 6.36% [at 0.0914 µM]
c1ccc(Cn2nnc3c(N4CCCCC4)ncnc32)cc1
CCC(=O)N1CCc2cc(S(=O)(=O)NC(C(=O)NCCc3ccc(C)cc3)C(C)C)ccc21 (configuration not stated)
OCCNc1ncnc2oc(-c3ccco3)c(-c3ccco3)c12
O=[N+]([O-])c1ccc(/C=C/c2ccc3cccnc3c2)cc1
Cc1ccc(-c2nc3ccccn3c2Nc2ccc(F)cc2)o1
O=C(Nc1ccc(O)c(-c2nc3ccccc3o2)c1)c1ccc(-c2cccc(Cl)c2)o1
CCc1cccc(NC(=O)CN(C)S(=O)(=O)c2ccc3[nH]c4c(c3c2)CCCC4)c1
COc1cc2nc(C#Cc3nc4cc(OC)c(OC)cc4[nH]3)[nH]c2cc1OC
NC(=O)Nc1ccc(/C=C/c2ccnc3ccccc23)cc1
CCOC(=O)C1CCCN(C(=O)Cn2ncc3c(C)n(Cc4ccc(F)cc4)c(C)c3c2=O)C1 (configuration not stated)
COc1ccc(/C=C/c2ccnc3ccccc23)cc1OC
O=C(Nc1ccc([N+](=O)[O-])cc1)c1cnn2c1NC(=C1CC1)C=C2C(F)F
COc1ccc(-c2nc(CN3CCC(C(=O)NCc4ccccc4)CC3)c(C)o2)cc1OC
Cc1c(CCO)sc[n+]1CC(=O)c1ccc2ccccc2c1
CN(C)c1cccc2ccccc12
O=C(Nc1ccc(Cl)cc1)c1cnn2c1NC(=C1CC1)C=C2C(F)F
O=C(Cn1cc(SCc2ccccc2)c2ccccc21)N1CCCCC1
Cc1ccc(C(=O)Nc2ccc(OCc3cc(=O)n4c5c(sc4n3)CCCC5)cc2)cc1
N#Cc1ccc[n+](CC(=O)c2ccc(O)c(O)c2)c1
Cc1ccc(Nc2c(-c3ccc(C)s3)nc3ccccn23)cc1
COc1ccc(S(=O)(=O)Nc2cccc3cccnc23)c(N)c1
Cc1cccc(-c2nnc(SC(C)C(=O)Nc3ccccc3)n2C)c1 (configuration not stated)
CCn1c(C)c(C)c2cc(C(=O)NCCc3cc(OC)ccc3OC)ccc21
Cc1csc[n+]1CCC1CCCCC1
